What all share (type): functional
Assay [1] deals with Plasmodium falciparum. As to the kind of experiment: GSK_TCMDC: Inhibition of Plasmodium falciparum 3D7 in whole red blood cells, using parasite LDH activity as an index of growth. Test compounds present at 2uM.
Assay [2] deals with Plasmodium falciparum. As to the kind of experiment: GSK_TCMDC: Inhibition of Plasmodium falciparum Dd2 in whole red blood cells, using parasite LDH activity as an index of growth. Test compounds present at 2uM.
A further assay deals with HepG2. As to the kind of experiment: GSK_TCMDC: Percent inhibition of human HepG2 cell line. Test compounds present at 10uM.

For the compound `O=C(NCCN1CCCC1)c1cccc(Nc2nccc(Nc3ccc(Oc4ccccc4)cc3)n2)c1`, the Inhibition (in general, the share of the control response that was lost under treatment) in the assay on Plasmodium falciparum [1] was 100%; in the assay with Plasmodium falciparum [2] it was 18%; in the assay on HepG2, 33%.
The matching figures for `CC1Cc2ccccc2N1S(=O)(=O)c1cc(OCC(F)(F)F)ccc1OCC(F)(F)F` (centres undefined): 96%, 95% and 10%.
The matching figures for `CCc1ccc(NC(=O)N(CCCN2CCN(C)CC2)Cc2csc(-c3ccc(CNCc4ccccc4)cc3)n2)cc1.O=C(O)C(F)(F)F`: 99%, 80% and 17%.
The matching figures for `O=C(Nc1cccc(-c2ccc(-c3nc4cc(F)ccc4[nH]3)s2)c1)c1cccnc1`: 100%, 72% and 46%.
`Br.COc1ccc(CCCON2C(=N)N=C(N)NC2(C)C)cc1`: the Inhibition in the assay with Plasmodium falciparum [1] is 95%; with Plasmodium falciparum [2] it was 94%; with HepG2, 61%.
The matching figures for `CCc1nc(N)nc(N)c1CCCOc1ccccc1Cl.Cl`: 92%, 13% and 61%.
The matching figures for `CC(Nc1cc(-c2ccccn2)nc(-c2ccccn2)n1)c1ccccc1` (centres undefined): 85%, 98% and 61%.
The matching figures for `COc1ccc(NC(=O)[C@H](CC(C)C)Nc2cc(C)nc(NCc3cccc(C)c3)n2)cc1.O=C(O)C(F)(F)F`: 100%, 90% and 24%.
`CN(C)CCCOc1ccc(CN2CC[C@H](NC(=O)c3ccc(Cl)c(Cl)c3)C2)c2ccccc12.O=C(O)C(F)(F)F`: the Inhibition is recorded as 100% in the assay with Plasmodium falciparum [1], 97% in the assay on Plasmodium falciparum [2] and 81% in the assay on HepG2.
The matching figures for `CC=Cc1cc(Cc2c[nH]c(=N)[nH]c2=N)cc(CCC)c1OC`: 97%, 1% and 16%.
Take `CN(CCO)Cc1ccc(-c2ccc(NS(=O)(=O)c3cccc4cccnc34)cc2)cc1.O=C(O)C(F)(F)F`: the Inhibition in the assay with Plasmodium falciparum [1] stood at 99%; in the assay with Plasmodium falciparum [2], 84%; in the assay on HepG2, 28%.
As to `CN(C)Cc1cccc(-c2ccc(Nc3nccc(NCC(O)c4ccccc4)n3)cc2)c1` (centres undefined), the Inhibition in the assay with Plasmodium falciparum [1] is on record as 100%; in the assay on Plasmodium falciparum [2] it was 77%; with HepG2, 75%.
The matching figures for `Cc1ccc(NC(=O)c2ccc(CN3CCCN(CC4CCCCC4)CC3)cc2)cc1F.O=C(O)C(F)(F)F`: 92%, 61% and 51%.
The matching figures for `Nc1nc(N)c2cc(NC(=O)c3ccc(Cl)c(Cl)c3)ccc2n1`: 100%, 83% and 100%.
Turning to `Cc1ccc(NC(=O)Nc2ccc(Cn3ncc(N4CCCNCC4)c(Cl)c3=O)cc2)cc1.O=C(O)C(F)(F)F`, the results for the Inhibition in the assay on Plasmodium falciparum [1], in the assay with Plasmodium falciparum [2] and in the assay with HepG2 were 84%, 13% and 35%, respectively.
On the same counts, the results for `CCC[C@@H]1CCN[C@H]([C@H](O)c2ccnc3ccc(OC)cc23)C1.Cl` are 99%, 69% and 0%.
`COCCNCc1ncsc1-c1ccc2c(Nc3cc(O)ccc3C)ccnc2c1`: the Inhibition is listed as 100% in the assay on Plasmodium falciparum [1], 40% in the assay with Plasmodium falciparum [2] and 9% in the assay on HepG2.
The matching figures for `Cc1cccc(CC(=N)NCCCCCCNC(=N)Cc2cccc(C)c2)c1.Cl`: 97%, 97% and 12%.
The matching figures for `CCNc1cc(C(=O)N[C@@H](Cc2ccccc2)[C@H](O)CNC2CCC(C)(C)CC2)cc(N2CCCCS2(=O)=O)c1.Cl`: 98%, 71% and 1%.
Consider `N#Cc1cccc(C(O)CN(Cc2ccccc2)Cc2ccccc2)c1` (centres undefined), for which the Inhibition in the assay with Plasmodium falciparum [1] is 100%; in the assay with Plasmodium falciparum [2], 100%; in the assay with HepG2 it was 12%.
For the compound `O=C(CN1CCN(C(=O)c2ccco2)CC1)Nc1ccccc1Br`, the Inhibition in the assay on Plasmodium falciparum [1] was determined as 97%; with Plasmodium falciparum [2] it was 96%; in the assay with HepG2 it was 15%.
On to `COc1ccccc1CC1CCCN(C2CCC(NC(=O)c3cc4ccccc4[nH]3)CC2)C1` (centres undefined), for which the Inhibition with Plasmodium falciparum [1] is recorded as 98%; in the assay on Plasmodium falciparum [2], 21%; in the assay on HepG2, 23%.
As to `c1ccc2cc3c(NCCN4CCOCC4)ccnc3cc2c1`, the Inhibition is recorded as 99% with Plasmodium falciparum [1], 98% in the assay with Plasmodium falciparum [2] and 0% in the assay with HepG2.
On the same counts, the results for `O=C(c1ccc(F)c(F)c1)N1CCOC(CCN2CCC(c3ccccc3)CC2)(c2ccc(Cl)c(Cl)c2)C1` (centres undefined) are 89%, 75% and 51%.
As to `Cl.N[C@@H](CCNC1CCN(c2cccc(C(F)(F)F)c2)CC1)Cc1ccc(F)c(F)c1`, the values for the Inhibition in the assay with Plasmodium falciparum [1], in the assay with Plasmodium falciparum [2] and with HepG2 were 100%, 69% and 100%, respectively.
Consider `CCCCCCCN1CC[C@@H](CCCc2ccnc3ccc(OCCC4CCNCC4)cc23)[C@@H](CC)C1.Cl`, for which the Inhibition worked out at 100% in the assay with Plasmodium falciparum [1], 100% in the assay on Plasmodium falciparum [2] and 94% with HepG2.
As to `Cc1ccc(CON2C(=N)N=C(N)NC2(C)C)cc1C.Cl`, the Inhibition in the assay on Plasmodium falciparum [1] was 92%; in the assay on Plasmodium falciparum [2], 88%; in the assay on HepG2 it was 64%.
Take `Cc1cccc(CC2CC(=O)N(c3ccc([N+](=O)[O-])cc3)C2=O)c1` (centres undefined): the Inhibition was 95% with Plasmodium falciparum [1], 1% in the assay on Plasmodium falciparum [2] and 11% in the assay with HepG2.
In the case of `CCCC(=O)Nc1ccc(OCCCN(Cc2ccccc2OC(F)(F)F)c2ccc(C#N)c(C(F)(F)F)c2)cc1`, the Inhibition with Plasmodium falciparum [1] is 94%; in the assay with Plasmodium falciparum [2], 95%; with HepG2, 0%.
For `CCCCCCN1CCC(NCc2cccc([N+](=O)[O-])c2)CC1.O=C(O)C(F)(F)F`, the Inhibition turned out to be 100% in the assay with Plasmodium falciparum [1], 16% in the assay on Plasmodium falciparum [2] and 0% in the assay with HepG2.
As to `O=C(/C=C/c1ccc(Br)cc1)NCCCCCN1CCC(c2c[nH]c3ccccc23)CC1`, the Inhibition turned out to be 99% in the assay with Plasmodium falciparum [1], 19% in the assay on Plasmodium falciparum [2] and 73% in the assay with HepG2.
The matching figures for `CCn1c(-c2nonc2N)nc2c(Cl)ncc(O[C@H](CCN)c3ccccc3F)c21.Cl`: 96%, 88% and 15%.
`OC(CNc1ccnc(Nc2cccc(OCCCN3CCOCC3)c2)n1)c1ccccc1` (centres undefined): the Inhibition in the assay on Plasmodium falciparum [1] turned out to be 97%; with Plasmodium falciparum [2] it was 25%; in the assay with HepG2, 48%.
The matching figures for `Cc1nc(C)c(CC(=O)Nc2ccc(-c3cccc(-c4nc5cccc(C)c5[nH]4)c3)cc2)s1`: 100%, 38% and 41%.
`Cc1[nH]c(C)c(-c2ccc(-c3ccccc3F)nc2)c(=O)c1Cl`: the Inhibition with Plasmodium falciparum [1] came to 97%; in the assay with Plasmodium falciparum [2], 97%; in the assay with HepG2, 7%.
For the compound `COc1cccc(-c2cnc(-c3ccncc3)nc2C2CCN(Cc3ccc(NC(C)=O)cc3)CC2)c1`, the Inhibition is recorded as 89% in the assay on Plasmodium falciparum [1], 0% in the assay with Plasmodium falciparum [2] and 17% with HepG2.
The matching figures for `Cc1cc(NC(=O)Nc2ccc(C(C)C)cc2)c2ccccc2n1.Cl`: 99%, 16% and 7%.
The matching figures for `Cc1cc(N/N=C/c2cccc([N+](=O)[O-])c2)c2ccc(F)cc2n1`: 100%, 98% and 0%.
Regarding `CCc1c(CCNCCCCCCNCCc2ccc(OC)c(OC)c2CC)ccc(OC)c1OC.Cl`, the Inhibition in the assay on Plasmodium falciparum [1] was found to be 100%; in the assay on Plasmodium falciparum [2], 1%; in the assay on HepG2 it was 58%.
With `O=C(/C=C/c1ccc(Cl)c(Cl)c1)NCCCCCCN1CCCN(C(=O)Nc2cc(F)cc(F)c2)CC1`, the Inhibition was found to be 99% in the assay with Plasmodium falciparum [1], 0% with Plasmodium falciparum [2] and 25% in the assay with HepG2.
On the same counts, the results for `Cc1cc(N[C@@H](CC(C)C)C(=O)NCc2cccc(F)c2)nc(Nc2ccccc2)n1.O=C(O)C(F)(F)F` are 100%, 76% and 0%.
On the same counts, the results for `COc1ccc(-c2nc(NC(=O)Cc3ccc(OC)c(OC)c3)sc2C)cc1` are 93%, 22% and 33%.
The matching figures for `Cc1ccc(NC(=O)NC2CCN(c3ccnc4cc(Cl)ccc34)C2)cc1.O=C(O)C(F)(F)F` (centres undefined): 100%, 96% and 19%.
Consider `OC(CNc1ccnc(Nc2cccc(Cl)c2)n1)c1ccccc1C(F)(F)F` (centres undefined), for which the Inhibition in the assay on Plasmodium falciparum [1] is 95%; with Plasmodium falciparum [2], 36%; with HepG2, 40%.
On the same counts, the results for `CS(=O)(=O)Cc1ccc(Nc2nccc(NC3CCN(c4nccc(C(F)(F)F)n4)CC3)n2)cc1` are 88%, 23% and 34%.
The matching figures for `O=C(Nc1ccc(-c2cccc(-c3nc4ccccc4[nH]3)c2)cc1)Nc1ccsc1`: 100%, 90% and 56%.
`CC(C)CN(c1nc(C(=O)NNC(=O)[C@H](CC2CC2)NC(=O)c2cc3cc(OCCN4CCCCC4)ccc3o2)cs1)C1CC1`: the Inhibition is recorded as 97% with Plasmodium falciparum [1], 98% in the assay on Plasmodium falciparum [2] and 2% with HepG2.
The matching figures for `CN(C)CCNCc1cccc(-c2ccc3c(Nc4cc(O)c(Cl)cc4F)ccnc3c2)c1`: 99%, 59% and 6%.
On the same counts, the results for `COc1c(Br)cc(Br)cc1-c1ccc(CN2C3CCCC2CCC3)[nH]1.Cl` are 88%, 83% and 42%.
On the same counts, the results for `COc1cc2nc(N(C)CC3COc4ccccc4O3)nc(N)c2cc1OC.Cl` (centres undefined) are 94%, 26% and 11%.
Take `CCNc1cc(C)nc(Nc2ccc(NS(=O)(=O)c3cc(OC)ccc3OC)cc2)n1`: the results for the Inhibition in the assay with Plasmodium falciparum [1], in the assay on Plasmodium falciparum [2] and in the assay on HepG2 were 100%, 36% and 56%, respectively.
For `CCN(CC)CCN(Cc1ccc(-c2ccc(C(F)(F)F)cc2)nc1)C(=O)Cn1c(SCc2ccc(F)cc2)nc(=O)c2sccc21.O=C(O)C(O)C(O)C(=O)O`, the Inhibition in the assay with Plasmodium falciparum [1] stood at 96%; with Plasmodium falciparum [2], 66%; with HepG2 it was 43%.
On the same counts, the results for `COc1cc(C(=O)N2CCOC(CCN3CCC(c4ccc(Cl)cc4)CC3)(c3ccc(Cl)c(Cl)c3)C2)cc(OC)c1OC` (centres undefined) are 91%, 80% and 44%.
Consider `CC(=O)Nc1nc(C(=O)Nc2ccc(-c3cccc(-c4nc5ccccc5[nH]4)c3)cc2)cs1`, for which the Inhibition in the assay with Plasmodium falciparum [1] was found to be 99%; with Plasmodium falciparum [2], 83%; with HepG2, 68%.
In the case of `CC1(C)N=C(N)N=C(N)N1CCc1ccccc1.Cl`, the Inhibition in the assay on Plasmodium falciparum [1] is on record as 93%; in the assay on Plasmodium falciparum [2] it was 0%; in the assay on HepG2 it was 50%.
As to `COc1ccc(-c2ccc(NC(=O)c3cccs3)cc2)cc1CN1CCCN(C)CC1.O=C(O)C(F)(F)F`, the values for the Inhibition in the assay with Plasmodium falciparum [1], with Plasmodium falciparum [2] and in the assay with HepG2 were 100%, 30% and 31%, respectively.
On the same counts, the results for `COc1ccc(O)cc1/C=N/Nc1ccnc2cc(Cl)ccc12` are 100%, 92% and 0%.
For `COc1cccc(CN2CCCN(Cc3cccc(NC(=O)c4ccc(Cl)c(Cl)c4)c3)CC2)c1.O=C(O)C(F)(F)F`, the Inhibition in the assay with Plasmodium falciparum [1] is listed as 89%; in the assay with Plasmodium falciparum [2], 11%; with HepG2, 26%.
On the same counts, the results for `COc1ccc(CCN2CC[C@H](Nc3nc(-c4ccc(F)c(F)c4)nc4ccccc34)C2)cc1S(N)(=O)=O.Cl` are 99%, 64% and 18%.
On the same counts, the results for `COc1ccccc1C1CCN(C2CCC(NC(=O)/C=C/c3cccc(Cl)c3)CC2)CC1` (centres undefined) are 92%, 20% and 54%.
Regarding `N=C(N)Nc1ccc(C(=O)O)c(O)c1`, the Inhibition in the assay on Plasmodium falciparum [1] came out at 94%; in the assay on Plasmodium falciparum [2] it was 1%; in the assay on HepG2, 0%.
On the same counts, the results for `O=C(Nc1cccc(Cl)c1Cl)Nc1ccnc2ccccc12` are 100%, 47% and 31%.
For the compound `O=C(NC1CC1)c1cnc(N2CCN(Cc3ccc(Cl)cc3)CC2)c(Cl)c1.O=C(O)C(F)(F)F`, the Inhibition with Plasmodium falciparum [1] is 93%; in the assay with Plasmodium falciparum [2], 91%; with HepG2, 39%.

The record behind these values is ChEMBL document CHEMBL1157539, “Thousands of chemical starting points for antimalarial lead identification” (Nature, 2010).
